Bioassay records (PubChem)
JMJD2A Tudor = JMJD2A Tudor domain (human) inhibition | O75164 | AlphaScreen JMJD2A-Tudor / H3K4me3 peptide binding | Potency, µM (series often up to 114 µM), for the others: at the highest dose activity change, negative = inhibition, usual class: inhibitors | hit rate 4.4% among 390,000 | AID 504339; further: on the % scale 0 is the no-effect control and ±100 the full control effect; nearly all actives have a fitted effect of over 50% in size
Target sequence (O75164 whole entry, looked up, the tested form may be a part): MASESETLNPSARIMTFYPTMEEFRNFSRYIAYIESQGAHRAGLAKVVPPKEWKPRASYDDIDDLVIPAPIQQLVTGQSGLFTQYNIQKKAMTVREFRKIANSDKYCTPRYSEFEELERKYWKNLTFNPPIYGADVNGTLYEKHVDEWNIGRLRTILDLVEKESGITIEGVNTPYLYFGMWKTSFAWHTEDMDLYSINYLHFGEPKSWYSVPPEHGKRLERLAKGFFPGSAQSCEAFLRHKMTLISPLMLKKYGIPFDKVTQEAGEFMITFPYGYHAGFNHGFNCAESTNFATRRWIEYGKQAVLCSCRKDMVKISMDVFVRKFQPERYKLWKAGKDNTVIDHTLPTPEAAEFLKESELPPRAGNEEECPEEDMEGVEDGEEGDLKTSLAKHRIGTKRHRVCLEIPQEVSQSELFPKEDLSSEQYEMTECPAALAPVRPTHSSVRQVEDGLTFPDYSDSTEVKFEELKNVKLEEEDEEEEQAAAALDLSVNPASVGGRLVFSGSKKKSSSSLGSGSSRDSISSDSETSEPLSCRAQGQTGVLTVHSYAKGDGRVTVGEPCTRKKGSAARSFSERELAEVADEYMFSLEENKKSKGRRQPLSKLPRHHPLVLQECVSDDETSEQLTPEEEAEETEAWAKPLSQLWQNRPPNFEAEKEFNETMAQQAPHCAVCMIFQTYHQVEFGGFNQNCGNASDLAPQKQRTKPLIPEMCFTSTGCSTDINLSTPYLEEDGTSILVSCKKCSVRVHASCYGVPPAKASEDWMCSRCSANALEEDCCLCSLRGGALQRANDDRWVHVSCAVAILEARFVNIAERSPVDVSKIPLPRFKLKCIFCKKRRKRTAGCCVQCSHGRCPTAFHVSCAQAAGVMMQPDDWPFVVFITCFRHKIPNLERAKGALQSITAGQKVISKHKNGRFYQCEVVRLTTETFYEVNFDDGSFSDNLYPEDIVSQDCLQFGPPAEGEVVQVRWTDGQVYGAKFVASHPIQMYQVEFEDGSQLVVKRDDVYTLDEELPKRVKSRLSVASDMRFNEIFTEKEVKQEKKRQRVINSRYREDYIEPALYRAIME
L3MBTL1 block = inhibitors of human L3MBTL1 | AID 485360 | hit rate 0.66% among 230,000 | AlphaScreen L3MBTL1–H3K9me1 peptide binding | Potency, µM (top dose mostly 57.1 µM), for the others: top-dose activity, negative = inhibition, actives largely listed as inhibitors; further: on the % scale 0 is the no-effect control and ±100 the full control effect; nearly all actives have a fitted effect of over 60% in size
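Displacement of a biotinylated histone H3(1-15) peptide monomethylated at Lys9 (75 nM) from L3MBTL1 (50 nM) was measured by AlphaScreen after a 30 min room-temperature compound incubation; cefsulodin titration served as intraplate control.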
HP1b chromo inh = inhibitors of HP1-beta chromodomain binding to methylated histone tails; P83916; AlphaScreen HP1-beta / biotin-H3K9me3 peptide binding; Potency, µM (top dose mostly 114 µM), without a hit: at the top dose activity change, negative = inhibition, most hits filed as inhibitors; AID 540317; hit rate 0.56% among 390,000; further: nearly all actives have a fitted effect of over 70% in size
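HP1-beta protein (50 nM final) preincubated 30 min at room temperature with biotinylated H3(1-18)K9me3 peptide (50 nM) in PBS pH 7.4, 0.01% Tween-20, then compound added for 30 min. AlphaScreen streptavidin donor/nickel chelate acceptor beads (10 ug/mL final), 30 min dark, luminescence read.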
G9a block = blocks human histone lysine methyltransferase G9a; hit rate 8.8% among 350,000; Potency, µM (highest dose often 102 µM), for inactives: top-dose activity, negative = inhibition, usual class: inhibitors; AID 504332; G9a H3K9 monomethylation, AlphaScreen, 2 h; further: on the % scale 0 is the no-effect control and ±100 the full control effect; nearly all actives have a fitted effect of over 75% in size
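Readings reflect AlphaScreen signal from monomethyl-H3K9 antibody detection. HMT at 20 nM; substrate b-H3K9 500 nM; cofactor SAM 20 uM; 2 h RT reaction; compounds tested as titrations in qHTS with 15 min preincubation.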
BAZ2B block = inhibitors of human BAZ2B bromodomain. Q9UIF8. AlphaScreen BAZ2B-H3K14Ac peptide displacement. Potency, µM (titrated, usually from 114 µM), for inactives: at the top dose activity change, negative = inhibition, usual class: inhibitors. hit rate 4.4% among 360,000. AID 504333; further: on the % scale 0 is the no-effect control and ±100 the full control effect; nearly all actives have a fitted effect of over 60% in size
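AlphaScreen displacement of biotin-H3(5-23)K14Ac peptide (50 nM final) from BAZ2B (50 nM final) in PBS pH 7.4, 0.01% Tween-20; complex preformed 30 min RT, then compounds (top 110 uM) 30 min RT, beads 20 min dark.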
Starred values were filed as active, the others as inactive; u = inconclusive; x = no result shown; ! = a repeat was not active; [ ] = remark or other dose. In the library only some 11% were active in any assay of this set; here they are far more common. The call rests on the fitted dose curve; in most records, active means well fitted inhibition curve with a large enough effect; inconclusive means small, poorly fitted or top-dose-only effect; inactive means no such curve, though single readings can be large or run the other way. Potency means the concentration at half of the fitted maximal effect.

SMILES	JMJD2A Tudor	L3MBTL1 block	HP1b chromo inh	G9a block	BAZ2B block
CN(C)S(=O)(=O)N1CCC(N2CCN(Cc3ccc(F)cc3)C(=O)C2=O)CC1	-15%	x	20%	3%[59 µM]	-15%
Cc1ccc(OCCC(=O)OCC(=O)c2ccc3c(c2)NC(=O)CO3)cc1	-4%	1%	51%	-17%[59 µM]	13%
Cc1cc(C)c(C#N)c(Oc2ccccc2Br)n1	20%	13%	91%	32%	7%
O=C(Nc1ccc(Cl)c(C(F)(F)F)c1)C(Cc1ccccc1)NS(=O)(=O)c1cccc2nsnc12 (configuration not stated)	-13%	x	24%	-1%[59 µM]	x
CCCSc1nc2cc(C)c(C)cc2n1CC(C)O (configuration not stated)	-10%	3%	18%	11µM*	u
Cc1ccc(CNC(=O)c2c[nH]n3c(=O)c(Cc4ccc(F)cc4Cl)c(C)nc23)cc1	u	x	-1%	9%[59 µM]	-34%
Cc1cccc(C2N(c3ccc(F)cc3)C(=O)C3CCCN32)c1 (configuration not stated)	-8%	x	50%	x	x
COc1ccc(Cn2c(CCC(=O)Nc3ccc(C)cc3)nc3cccnc32)cc1	79µM*!	x	8%	1%[59 µM]	-12%
O=C(O)C1=C[C@H](c2ccccc2)C[C@H](OCCCCO)O1	-16%	x	20%	x	x
Cc1ccc(CN2CCN(/N=C/c3ccc(C)s3)CC2)c(C)c1	45µM*	-20%	u	u	35µM*
CC1CCCN(c2nc3ccccc3nc2C(C#N)S(=O)(=O)c2ccccc2)C1 (configuration not stated)	-17%	-6%	36%	u	u
O=C(c1cc(C(F)(F)F)cc(C(F)(F)F)c1)N1CCC2(CC1)CCN(c1ncccn1)CC2	x	x	x	-5%[12.7 µM]	x
CN1CC[C@H](CN2c3ccccc3Sc3ccccc32)C1	x	x	x	16µM*	x
COc1ccc(C=NNc2nc3c([nH]2)c(=O)n(C)c(=O)n3C)cc1	-7%	x	12%[57 µM]	x	x
Cc1ccc(S(=O)(=O)NCCC(=O)N2CCN(C/C=C/c3ccccc3)CC2)cc1	-14%	0%	12%	10%[12.7 µM]	-1%
Cc1noc(C)c1-c1cncnc1NCc1ccccc1	x	x	x	-5%[0.501 µM]	x
Cc1ccc(S(=O)(=O)N2CCCOC2CNC(=O)C(=O)NCCCn2ccnc2)cc1 (configuration not stated)	-23%	-11%	21%	-27%[59 µM]	50µM*
COc1cc(-c2ccccc2)[nH]c(=S)n1	-12%	9%	58%	27%[2.33 µM]	u
O=C(Cn1ccc(NC(=O)OCc2ccccc2)nc1=O)NCc1nc2ccccc2[nH]1	-12%	8%	19%	-10%[0.501 µM]	-5%
CCc1ccc(Nc2n[n+](-c3ccccc3)c(-c3ccc(N(CC)CC)cc3)s2)cc1	40µM*	-12%	u	13µM*	40µM*
O=C(Cc1ccccc1)NCC(=O)Nc1ccc(OC(F)(F)F)cc1	-8%	x	28%	5%	-12%
C=CCN(CC=C)c1cnn(-c2nc3ccccc3[nH]2)c(=O)c1Cl	-21%	x	33%	u	u
COc1ccc(S(=O)(=O)N2CCOC2CNC(=O)C(=O)NCCCn2ccnc2)cc1OC (configuration not stated)	-21%	-29%	63%	14%	22µM*
CCn1c(C)cc(/C=C2/SC(=S)NC2=O)c1C	-22%	-2%	9%	u	-37%
CCCN1C(=O)c2cc(C(=O)O)ccc2C1O (configuration not stated)	89µM*	-7%	18%	u	56µM*
SMILES	JMJD2A Tudor	L3MBTL1 block	HP1b chromo inh	G9a block	BAZ2B block
Cc1ccc(-c2cccc(CN3CCN(C(C)C)C(CCO)C3)c2)o1 (configuration not stated)	-24%	-13%	20%	45µM*	-32%
CCCSc1nc2c(c(=O)[nH]c(=O)n2C)n1Cc1ccc(C)cc1	-13%	6%	25%	6%	8%
Cc1ccccc1NC(=O)/C(C#N)=C\c1cn(CC(=O)O)c2ccccc12	-10%	4%	31%	0%	-26%
COc1ccccc1/C=C\C(=O)NCC(=O)N/N=C(/C)c1cccc([N+](=O)[O-])c1	-7%	x	53%	79µM*	4%
COc1ccc(CN(Cc2ccco2)C(=O)COc2ccccc2OC)cc1	-34%	x	3%	-5%[59 µM]	-19%
NCCCC[C@@H]1NC(=O)c2cc([N+](=O)[O-])cc(I)c2SC[C@@H](C(N)=O)NC(=O)[C@H](Cc2ccc(O)cc2)NC1=O	u	-3%	-4%	35µM*	u
COC(=O)C1=C(C(=O)OC)SC(=C2C(=S)C(C)(C)N(C(=O)CC(C)C)c3ccccc32)S1	11µM*	x	-77%	7.9µM*	4µM*
Cc1cc(C)c(S(=O)(=O)NCC(c2ccc(N(C)C)cc2)N2CCc3ccccc32)c(C)c1 (configuration not stated)	13µM*	x	u	11µM*	3.2µM*
CC1(C(=O)NNC(=O)c2cccc([N+](=O)[O-])c2)CC1(Br)Br (configuration not stated)	-23%	x	85%	20µM*	-35%
Cn1c(=O)c2c(nc(CN3CCN(C(=O)c4ccco4)CC3)n2Cc2ccc(F)cc2)n(C)c1=O	-3%	x	4%	u	3%
CC1(NC(=O)Cc2ccc(S(=O)(=O)N3CCOCC3)s2)CCS(=O)(=O)C1 (configuration not stated)	3%	-1%	24%	u	10%
CNCCCOc1ccc(C)cc1OC	1.6µM*	49%	-37%	x	40µM*
COc1ccc(C2c3[nH]c4ccccc4c3CCN2C(=O)c2cn3ccccc3n2)c(F)c1 (configuration not stated)	u	-27%	-5%	x	22µM*
COc1cccc(-c2nc(SC(C(C)=O)C(=O)N(C)C)c3c(=O)n(C)c(=O)n(C)c3n2)c1 (configuration not stated)	-17%	x	11%[57 µM]	11%[59 µM]	4%
Cc1ccc(S(=O)(=O)C(C#N)c2nc3ccccc3nc2N2CCCCC2)cc1 (configuration not stated)	x	-2%	x	45µM*	6%
O=C(Cn1cc(COc2c(F)c(F)cc(F)c2F)nn1)c1ccc(O)cc1	40µM*	x	64%	x	x
COc1ccc(N2C(=O)CC(N3CCCCC3)C2=O)cc1 (configuration not stated)	-14%	2%	57%	u	-16%
Cc1ccc(NC(=O)C2C3C=CC4(CN(Cc5cccnc5)C(=O)C24)O3)cc1F (configuration not stated)	1%	-2%	40%	45µM*	0%
CCn1c2ccccc2c2cc(NC(=O)CSc3nnc(-c4ccc(OC)c(OC)c4)n3N)ccc21	22%	-1%	13%	0%[12.7 µM]	-24%
O=C(N/N=C/c1ccc(-c2ccccc2Cl)o1)c1ccccc1	-2%	x	30%	4%	-17%
CC(C)CCn1c(=O)c2sccc2n2c(CCCC(=O)Nc3ccc(C(C)C)cc3)nnc12	-16%	x	11%	-5%[59 µM]	0%
COc1cc(C2C(C#N)=C(N)Oc3c2oc(CO)cc3=O)cc(OC)c1OC (configuration not stated)	7.1µM*	-3%	-13%	u	1%
COc1ccc(S(=O)(=O)NCc2ccccn2)cc1NC(=O)c1ccc(C)cc1	6.3µM*	17%	16%	-7%	-37%
Cc1c(C)c2c(OCC(=O)N3CCC(C(=O)O)CC3)cc3c(c2oc1=O)CCC(C)(C)O3	-18%	x	38%	11%[12.7 µM]	-32%
O=C1c2ccccc2-c2c1cccc2C(=O)N1CCCCCC1	-10%	-1%	31%	-12%	-18%
